# Results from PubChem BioAssay (EPA / NIEHS).
# “And” between values parts separate entries of the source, which are not always exact repeats. Identical values can stand only once. Records with an inconclusive call do not appear. The source made the active and inactive calls. How the source made its calls: active means hit-call score of the fitted dose curve at least 0.9, where 1 is the maximum; inconclusive means response in the unintended direction; inactive means score below 0.9.
# System: rat Adrenergic, Alpha 1B Receptor (Adra1B), gene 24173
# Assay: NVS_GPCR_rAdra1B: NovaScreen (NVS) G Protein-Coupled Receptor Assay for rat Adrenergic, Alpha 1B Receptor (Adra1B) (AID 2283297)
# Experimental: NVS_GPCR_rAdra1B is a biochemical, single-readout assay that uses extracted gene-proteins from Rat liver membranes in a tissue-based cell-free assay. Measurements were taken 1 hour after chemical dosing in a 48-well plate.NVS_GPCR_rAdra1B is one of one assay component(s) measured or calculated from the NVS_GPCR_rAdra1B assay. It is designed to make measurements of radioligand binding, a form of binding reporter, as detected with scintillation counting signals by Filter-based radiodetection technology.Data from the assay component NVS_GPCR_rAdra1B was analyzed into 1 assay endpoint. This assay endpoint, NVS_GPCR_rAdra1B, was analyzed in the positive analysis fitting direction relative to DMSO as the negative control and baseline of activity. Using a type of binding reporter, loss-of-signal activity can be used to understand changes in the binding as they relate to the gene Adra1b. Furthermore, this assay endpoint can be referred to as a primary readout, because the performed assay has only produced 1 assay endpoint. To generalize the intended target to other relatable targets, this assay endpoint is annotated to the gpcr intended target family, where the subfamily is rhodopsin-like receptor.
# Binding assays used specific radioligands (tritiated, iodinated) with non-radioactive competitive displacement ligands in agonist or antagonist protocols (as indicated) and various reference compounds and inhibitors to titrate specific binding to receptors and transporters. Most enzyme assays (CYPs, kinases, phosphatases, proteases, HDACs) used recombinant protein and specific substrates (fluorescence mostly, some colorimetric and radioactive) and inhibitors, followed by a biochemical separation of substrate and product. All assays for the biochemical HTS were initially run in duplicate at a single concentration (10 uM for CYP450 assays and 25 uM for all others). […] Each assay was run with positive and negative controls, and concurrent controls on every plate. […]
row,SMILES,AC50
1,CCCCc1oc2ccccc2c1C(=O)c1cc(I)c(OCCN(CC)CC)c(I)c1,9.13 µM (active)
2,N=C(N)c1ccc(OCCCCCOc2ccc(C(=N)N)cc2)cc1,1.06 µM (active)
3,CN(C)CCOC(c1ccccc1)c1ccccc1,9.65 µM (active)

# Molecular target: rat Adrenergic Receptor, Alpha 2 (Adra2), Non-selective Binding, Adra2a (gene 25083) (UniProt P22909)
# Assay: NVS_GPCR_rAdra2_NonSelective: NovaScreen (NVS) G Protein-Coupled Receptor Assay for rat Adrenergic Receptor, Alpha 2 (Adra2), Non-selective Binding (AID 2283299)
# Method in brief: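 Rat cortical membranes, radioligand competitive displacement read by filter-based scintillation counting 1.25 hours after dosing. Primary screen in duplicate at 25 uM; actives followed up in concentration series.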
# rat Adrenergic Receptor, Alpha 2 (Adra2), Non-selective Binding, Adra2a (gene 25083), sequence (P22909 whole entry, looked up): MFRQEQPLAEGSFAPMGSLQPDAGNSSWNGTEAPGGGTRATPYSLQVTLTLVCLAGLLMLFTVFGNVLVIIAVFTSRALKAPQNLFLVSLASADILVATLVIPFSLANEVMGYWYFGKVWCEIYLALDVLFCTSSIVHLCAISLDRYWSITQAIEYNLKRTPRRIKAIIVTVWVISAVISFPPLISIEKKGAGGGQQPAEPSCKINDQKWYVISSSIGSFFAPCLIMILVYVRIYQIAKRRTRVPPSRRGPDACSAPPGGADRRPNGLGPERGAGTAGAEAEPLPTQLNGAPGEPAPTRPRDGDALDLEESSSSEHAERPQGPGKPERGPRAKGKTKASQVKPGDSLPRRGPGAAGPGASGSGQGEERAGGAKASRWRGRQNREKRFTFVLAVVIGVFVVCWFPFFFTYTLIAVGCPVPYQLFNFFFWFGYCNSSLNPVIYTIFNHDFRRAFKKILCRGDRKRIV
row,SMILES,AC50
1,COC1=CC(=O)C[C@@H](C)[C@]12Oc1c(Cl)c(OC)cc(OC)c1C2=O,3.69 µM (active)
2,CCCCc1oc2ccccc2c1C(=O)c1cc(I)c(OCCN(CC)CC)c(I)c1,10.8 µM (active)
3,N=C(N)c1ccc(OCCCCCOc2ccc(C(=N)N)cc2)cc1,3.49 µM (active)
4,CN(C)CCOC(c1ccccc1)c1ccccc1,8.43 µM (active)
5,NC(=NCCCCCCN=C(N)/N=C(\N)Nc1ccc(Cl)cc1)/N=C(\N)Nc1ccc(Cl)cc1,17.6 µM (active)
6,CN(C)c1ccc(C(=C2C=CC(=[N+](C)C)C=C2)c2ccccc2)cc1,8.31 µM (active) and 7.55 µM (active)

# Molecular target: rat Histamine Receptor (H3), Hrh3 (gene 85268) (UniProt Q9QYN8)
# Assay: NVS_GPCR_rH3: NovaScreen (NVS) G Protein-Coupled Receptor Assay for rat Histamine Receptor (H3) (AID 2283303)
# Method in brief: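 Rat forebrain membranes incubated 1 h with compound; radioligand displacement measured by filter-based scintillation counting. Single-concentration duplicates at 25 µM, then concentration-response up to 50 µM, relative to DMSO.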
# rat Histamine Receptor (H3), Hrh3 (gene 85268), sequence (Q9QYN8 whole entry, looked up): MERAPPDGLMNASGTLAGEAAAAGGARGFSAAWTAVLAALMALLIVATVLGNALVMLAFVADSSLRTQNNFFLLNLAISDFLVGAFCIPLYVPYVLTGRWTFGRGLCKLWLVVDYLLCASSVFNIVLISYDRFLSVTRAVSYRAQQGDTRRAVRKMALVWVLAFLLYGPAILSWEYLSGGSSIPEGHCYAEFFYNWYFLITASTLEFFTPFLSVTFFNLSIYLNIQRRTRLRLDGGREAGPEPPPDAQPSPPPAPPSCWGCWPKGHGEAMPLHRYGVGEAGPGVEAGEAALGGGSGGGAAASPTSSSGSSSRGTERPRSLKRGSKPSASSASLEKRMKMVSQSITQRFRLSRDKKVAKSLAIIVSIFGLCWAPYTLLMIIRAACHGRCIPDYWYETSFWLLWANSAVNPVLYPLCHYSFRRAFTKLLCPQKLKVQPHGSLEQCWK
SMILES,AC50,outcome
CCCCc1oc2ccccc2c1C(=O)c1cc(I)c(OCCN(CC)CC)c(I)c1,6.48 µM (active),–
N=C(N)c1ccc(OCCCCCOc2ccc(C(=N)N)cc2)cc1,0.362 µM (active),–
CN(C)CCOC(c1ccccc1)c1ccccc1,–,inactive

# Molecular target: Adra2b (gene 24174) (UniProt P19328)
# Assay: NVS_GPCR_rmAdra2B: NovaScreen (NVS) G Protein-Coupled Receptor Assay for hybird cells Adrenergic, Alpha 2B Receptor (Adra2B) (AID 2283306)
# Method in brief: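 Radioligand filter-binding assay on membrane proteins from neuroglioma/blastoma hybrid cells (rodent), 1 h after dosing; scintillation counting, loss of signal vs DMSO. Primary screen in duplicate at 25 uM, actives then run in concentration series.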
# Adra2b (gene 24174), sequence (P19328 whole entry, looked up): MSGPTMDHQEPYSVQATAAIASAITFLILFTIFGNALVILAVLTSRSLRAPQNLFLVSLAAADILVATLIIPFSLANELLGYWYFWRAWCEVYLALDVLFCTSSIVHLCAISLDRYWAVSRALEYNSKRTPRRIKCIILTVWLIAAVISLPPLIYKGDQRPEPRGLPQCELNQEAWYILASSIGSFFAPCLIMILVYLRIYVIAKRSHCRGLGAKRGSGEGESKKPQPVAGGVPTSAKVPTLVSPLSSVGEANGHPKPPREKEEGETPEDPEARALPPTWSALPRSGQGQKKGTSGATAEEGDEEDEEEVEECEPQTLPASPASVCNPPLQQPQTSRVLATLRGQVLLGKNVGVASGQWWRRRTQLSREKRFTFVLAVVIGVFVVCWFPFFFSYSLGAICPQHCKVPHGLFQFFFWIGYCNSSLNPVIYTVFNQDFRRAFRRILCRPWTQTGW
row,SMILES,AC50
1,CCCCc1oc2ccccc2c1C(=O)c1cc(I)c(OCCN(CC)CC)c(I)c1,11.4 µM (active)
2,N=C(N)c1ccc(OCCCCCOc2ccc(C(=N)N)cc2)cc1,9.06 µM (active)
3,CN(C)CCOC(c1ccccc1)c1ccccc1,3.12 µM (active)
